For seven molecules, Potency and outcome results are on record in PubChem BioAssay (Tox21).

A number with no mark means an inactive call. Records with an inconclusive call do not appear. Active and inactive are the calls of the source. Unless noted, calls come from the whole dose curve.

Test [1] in a line: qHTS assay to identify small molecule antagonists of the sonic hedgehog signaling (Shh) pathway (AID 1259369). Note: nearly all actives have a fitted effect of over 45% in size. Note: potency is the fitted concentration of half-maximal effect. The method, boiled down: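 3T3Gli1-Luc, conditioned-medium-stimulated, 24hr cpd, 37C/5% CO2; Gli1-driven firefly Luc luminescence after 30min RT with luciferase reagent. Cells plated 4hr before cpd.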
A general note: In qHTS, concentration-response curves come from the screen itself.

Test [2] concerns the target Estrogen receptor beta (Homo sapiens) (UniProt Q92731). Description: qHTS assay to identify small molecule agonists of the estrogen receptor beta (ER-beta) signaling pathway (AID 1259377; active = well fitted activation curve with a large enough effect in the signal ratio in the repeat runs, not every such curve was filed as active; the % refers to the signal ratio). The method, boiled down:
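HEK293T ER-beta-UAS-bla; 2% charcoal-stripped FBS; cells pre-incubated 6 hr, compound 16 hr, 37C/5% CO2; LiveBLAzer B/G FRET substrate 2 h RT; fluorescence intensity read.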

For test [3] the target is unchanged. Description: qHTS assay to identify small molecule antagonists of the estrogen receptor beta (ER-beta) signaling pathway (AID 1259378; active = well fitted inhibition curve with a large enough effect in the signal ratio in the repeat runs, not every such curve was filed as active; the % refers to the signal ratio). Put shortly: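 Antagonist mode: compounds added to beta-lactamase reporter HEK293T ER-beta-UAS cells stimulated with E2 (1nM final), 16 hr at 37C. LiveBLAzer B/G FRET substrate, 2 hours room temperature, fluorescence read-out.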

Test [4] in a line: qHTS assay to identify small molecule agonists of the androgen receptor (AR) signaling pathway in the presence of an antagonist - cell viability counter screen (AID 1259379; active = well fitted curve in the direction sought with a large enough effect in the repeat runs; an effect the other way counts as inactive or inconclusive;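 note: MDA-kb2 human breast cancer cells carrying an MMTV luciferase reporter; series mostly up to about 92 µM; nearly all actives have a fitted effect of over 25% in size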). Put shortly: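 Cells: MDA-kb2 (MMTV-luc, AR and GR elements), 3,000/well, 5 hr settle. Added: nilutamide 3.0uM final, then compounds (15 conc.). Incubation: 16 hr, 37C, no CO2. Read-out: CellTiter-Fluor, 1 hr, fluorescence.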

Test [5] can be described thus: qHTS assay to identify small molecule agonists of the estrogen receptor beta (ER-beta) signaling pathway - cell viability counter screen (AID 1259380; active = well fitted curve in the direction sought with a large enough effect in the repeat runs; an effect the other way counts as inactive or inconclusive; note: nearly all actives have a fitted effect of over 30% in size). The method, boiled down:
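HEK293T ER-beta-UAS-bla; 2% CS-FBS; 6 hr pre-plate, 16 hr cpd at 37C/5% CO2; LiveBLAzer read first, then CellTiter-Glo 30 min RT, luminescence.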

Test [6] has as its target Androgen receptor (Homo sapiens) (UniProt P10275). Description: qHTS assay to identify small molecule agonists of the androgen receptor (AR) signaling pathway in the presence of an antagonist (AID 1259381). Note: nearly all actives have a fitted effect of over 15% in size. The method, boiled down: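 MDA-kb2 cells, 3,000/well, rested 5hr at 37C/0% CO2 → nilutamide 3.0uM final or buffer → compounds, 15 conc. → 16hr at 37C → ONE-Glo, 30min RT → luminescence.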

The nature of test [7]: qHTS assay to identify small molecule agonists or antagonists of the thyroid stimulating hormone receptor (TSHR) signaling pathway - wild type cell line counter screen (AID 1259384). Put shortly: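 Counter screen in untransfected Hek293: compounds (15-point titration, triplicate) plus phosphodiesterase inhibitor Ro20-1724 added after 18 h plating; 30 min RT. Intracellular cAMP via competitive d2/cryptate immunoassay, 1 h incubation.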

The target of test [8] is Thyrotropin receptor (Homo sapiens) (UniProt P16473). Description: qHTS assay to identify small molecule antagonists of the thyroid stimulating hormone receptor (TSHR) signaling pathway (AID 1259385). Note: nearly all actives have a fitted effect of over 20% in size. Put shortly: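 Antagonist mode: compound-treated TSHR-expressing HEK293 cells were stimulated with 1.5 ng/mL TSH (final) in presence of Ro20-1724 for 30 min at RT. HTRF cAMP detection after 1 h; each compound tested at 15 concentrations, triplicate.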
Chain of Thyrotropin receptor (Homo sapiens) (P16473 whole entry, looked up): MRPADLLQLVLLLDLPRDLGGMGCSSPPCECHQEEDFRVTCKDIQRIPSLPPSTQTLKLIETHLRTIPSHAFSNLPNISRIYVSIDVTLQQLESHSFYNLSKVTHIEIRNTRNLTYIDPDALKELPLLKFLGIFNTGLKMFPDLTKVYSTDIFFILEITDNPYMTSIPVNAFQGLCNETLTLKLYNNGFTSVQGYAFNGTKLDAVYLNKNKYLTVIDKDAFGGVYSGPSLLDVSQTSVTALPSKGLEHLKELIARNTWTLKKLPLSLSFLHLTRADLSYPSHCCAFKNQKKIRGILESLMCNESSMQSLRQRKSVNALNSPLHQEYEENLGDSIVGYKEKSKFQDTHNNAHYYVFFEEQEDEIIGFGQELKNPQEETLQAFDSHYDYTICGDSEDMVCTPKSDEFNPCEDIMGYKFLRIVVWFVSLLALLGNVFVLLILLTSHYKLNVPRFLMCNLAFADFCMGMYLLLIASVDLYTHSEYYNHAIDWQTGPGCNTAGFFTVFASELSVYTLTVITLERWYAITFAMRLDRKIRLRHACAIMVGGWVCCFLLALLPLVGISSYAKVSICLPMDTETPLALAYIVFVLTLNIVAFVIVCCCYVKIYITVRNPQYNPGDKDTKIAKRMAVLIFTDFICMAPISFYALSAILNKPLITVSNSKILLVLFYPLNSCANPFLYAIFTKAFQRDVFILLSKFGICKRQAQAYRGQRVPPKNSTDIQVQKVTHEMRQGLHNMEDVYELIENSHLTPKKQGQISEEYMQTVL

Test [9] is described as follows: qHTS assay to identify small molecule agonists of the estrogen receptor alpha (ER-alpha) signaling pathway in the presence of an antagonist - cell viability counter screen (AID 1259386; active = well fitted curve in the direction sought with a large enough effect in the repeat runs; an effect the other way counts as inactive or inconclusive;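 note: series mostly up to about 92 µM; cells exposed to compounds for 22 h at 37 °C before the viability read; nearly all actives have a fitted effect of over 30% in size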). The method, boiled down:
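VM7Luc4E2, stripped-serum pre-culture 5 d; 24hr plating; +ICI-182,780 10.0nM final; cpds 15 conc, 22hr, 37C/5% CO2; CellTiter-Fluor added at 21hr, fluorescence 1hr later.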

Test [10] has as its target Progesterone receptor (Homo sapiens) (UniProt P06401). Description: qHTS assay to identify small molecule antagonists of the progesterone receptor (PR) signaling pathway (AID 1346795; active = well fitted inhibition curve with a large enough effect in the signal ratio in the repeat runs, not every such curve was filed as active; the % refers to the signal ratio). Put shortly: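 Read-out is fluorescence from the LiveBLAzer B/G FRET substrate, cleaved by a UAS-controlled beta-lactamase in PR-UAS-bla HEK293T cells after 16 hr exposure to compound plus 1 nM promegestone (final), followed by 2 hr at room temperature.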

The nature of test [11]: qHTS assay to identify small molecule agonists of the progesterone receptor (PR) signaling pathway - cell viability counter screen (AID 1346799). Note: nearly all actives have a fitted effect of over 45% in size. Put shortly: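 Luminescence from CellTiter-Glo, added after the beta-lactamase FRET read in the same wells, gave cytotoxicity in PR-UAS-bla HEK293T cells treated with compounds for 16 hr at 37C.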
A short description of test [12]: qHTS assay to identify small molecule antagonists of the TGF-beta/Smad signaling pathway - cell viability counter screen (AID 1346824; active = well fitted curve in the direction sought with a large enough effect in the repeat runs; an effect the other way counts as inactive or inconclusive; note: nearly all actives have a fitted effect of over 50% in size). The method, boiled down: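 Cytotoxicity counter-screen run in the same wells as the beta-lactamase Smad reporter read: CellTiter-Glo luminescence after 30 min at room temperature. HEK 293T SBE-bla cells had 5 hr compound exposure at 37 C with TGF-beta1 (0.25 ng/mL stock).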

Test [13] can be described thus: qHTS assay to identify small molecule agonists of the TGF-beta/Smad signaling pathway - cell viability counter screen (AID 1346829; active = well fitted curve in the direction sought with a large enough effect in the repeat runs; an effect the other way counts as inactive or inconclusive; note: top concentration of the series differs between compounds; nearly all actives have a fitted effect of over 45% in size). Put shortly: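 Cytotoxicity counter screen: CellTiter-Glo luminescence (30 min, room temperature) measured in the SBE-bla HEK 293T reporter wells after 5 hr compound treatment at 37 C and the 2 hr substrate step.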
A short description of test [14]: qHTS assay to identify small molecule agonists of the TGF-beta/Smad signaling pathway (AID 1346859; active = well fitted activation curve with a large enough effect in the signal ratio in the repeat runs, not every such curve was filed as active; the % refers to the signal ratio; note: series mostly up to about 77 µM). Put shortly: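 SBE-bla HEK 293T, 4,000 cells/well, plated o/n; cpd in DMSO, 5 hr, 37 C/5% CO2; B/G FRET substrate 2 hr RT; ex 405, em 460/530 nm.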
The target of test [15] is Thyrotropin-releasing hormone receptor (Homo sapiens) (UniProt P34981). In words: qHTS assay to identify small molecule antagonists of the thyrotropin-releasing hormone receptor (TRHR) signaling pathway (AID 1346877; active = well fitted inhibition curve with a large enough effect in the repeat runs, not every such curve was filed as active; note: series mostly up to about 51 µM). Put shortly: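 Intracellular calcium fluorescence, read kinetically every second over 3 min, reports TRH-evoked signalling in HEK293 cells carrying TRHR. Test compounds were added 5 min ahead of a 1 nM TRH challenge.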
Chain of Thyrotropin-releasing hormone receptor (Homo sapiens) (P34981 whole entry, looked up): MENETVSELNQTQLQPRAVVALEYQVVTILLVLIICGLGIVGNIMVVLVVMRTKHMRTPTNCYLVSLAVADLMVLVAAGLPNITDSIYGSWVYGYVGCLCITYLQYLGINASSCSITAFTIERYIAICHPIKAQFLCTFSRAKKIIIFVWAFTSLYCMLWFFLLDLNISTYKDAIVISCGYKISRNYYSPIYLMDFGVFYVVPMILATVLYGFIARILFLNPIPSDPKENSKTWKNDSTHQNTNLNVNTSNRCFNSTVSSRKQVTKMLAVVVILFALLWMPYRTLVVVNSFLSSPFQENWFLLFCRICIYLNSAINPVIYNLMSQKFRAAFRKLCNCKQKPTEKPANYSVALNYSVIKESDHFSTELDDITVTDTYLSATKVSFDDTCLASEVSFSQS

Test [16] shares this target. Description: qHTS assay to identify small molecule agonists of the thyrotropin-releasing hormone receptor (TRHR) signaling pathway (AID 1346891). Note: series mostly up to about 58 µM. Put shortly: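 Intracellular calcium rise, read as fluorescence every second for 3 min, served as the agonist signal in dye-loaded HEK293 cells expressing TRHR; each compound ran at 15 concentrations in triplicate.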
Test [17] concerns the target Estrogen receptor (Homo sapiens) (UniProt P03372). In words: qHTS assay to identify small molecule agonists of the estrogen receptor alpha (ER-alpha) signaling pathway in the presence of an antagonist (AID 1259383). Note: top concentration of the series differs between compounds; nearly all actives have a fitted effect of over 15% in size. The method, boiled down:
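VM7Luc4E2, endog. ER-alpha + 4×ERE-luc; charcoal-stripped FBS, phenol red-free, 5 d; 24hr plating; +10.0nM ICI-182,780 (final); cpds 15 conc, 22hr, 37C/5% CO2; ONE-Glo luminescence.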

Test [18] deals with Progesterone receptor (Homo sapiens) (UniProt P06401). Description: qHTS assay to identify small molecule agonists of the progesterone receptor (PR) signaling pathway (AID 1346784). Note: nearly all actives have a fitted effect of over 30% in size. Note: potency is the fitted concentration of half-maximal effect. Put shortly: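 Beta-lactamase reporter read-out: after 16 hr compound treatment at 37C and a further 2 hr at room temperature with LiveBLAzer B/G FRET substrate, fluorescence was measured in PR-UAS-bla HEK 293T cells grown in 2% charcoal-stripped serum.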
Chain of Progesterone receptor (Homo sapiens) (P06401 whole entry, looked up): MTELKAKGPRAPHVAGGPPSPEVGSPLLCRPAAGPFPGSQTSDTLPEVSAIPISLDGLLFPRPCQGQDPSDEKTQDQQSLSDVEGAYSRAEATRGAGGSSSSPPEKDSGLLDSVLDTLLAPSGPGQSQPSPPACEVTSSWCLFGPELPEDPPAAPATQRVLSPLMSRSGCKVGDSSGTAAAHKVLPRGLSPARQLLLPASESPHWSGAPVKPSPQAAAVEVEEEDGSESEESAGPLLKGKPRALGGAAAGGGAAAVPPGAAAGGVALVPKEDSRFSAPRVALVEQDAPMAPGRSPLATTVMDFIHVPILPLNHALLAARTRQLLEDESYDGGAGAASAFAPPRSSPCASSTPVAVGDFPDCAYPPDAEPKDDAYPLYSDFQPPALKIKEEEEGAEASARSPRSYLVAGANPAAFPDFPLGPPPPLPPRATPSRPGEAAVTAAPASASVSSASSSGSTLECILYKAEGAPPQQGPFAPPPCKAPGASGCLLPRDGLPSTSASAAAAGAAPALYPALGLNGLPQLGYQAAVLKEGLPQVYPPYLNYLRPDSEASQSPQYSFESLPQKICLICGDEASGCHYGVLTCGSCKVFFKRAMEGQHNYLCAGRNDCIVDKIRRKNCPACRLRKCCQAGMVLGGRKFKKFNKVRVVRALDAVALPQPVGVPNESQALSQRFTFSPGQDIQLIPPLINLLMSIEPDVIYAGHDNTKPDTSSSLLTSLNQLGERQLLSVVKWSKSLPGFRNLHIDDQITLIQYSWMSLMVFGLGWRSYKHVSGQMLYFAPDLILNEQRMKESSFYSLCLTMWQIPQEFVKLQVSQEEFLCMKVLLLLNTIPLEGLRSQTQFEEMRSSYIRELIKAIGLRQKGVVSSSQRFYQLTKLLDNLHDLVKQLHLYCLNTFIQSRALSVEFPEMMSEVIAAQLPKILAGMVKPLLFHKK

Test [19] is described as follows: qHTS assay to identify small molecule antagonists of the progesterone receptor (PR) signaling pathway - cell viability counter screen (AID 1346798; active = well fitted curve in the direction sought with a large enough effect in the repeat runs; an effect the other way counts as inactive or inconclusive; note: nearly all actives have a fitted effect of over 50% in size; note: potency is the fitted concentration of half-maximal effect). The method, boiled down:
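HEK293T PR-UAS-bla, 2% charcoal-stripped FBS; 4 hr pre-plate; cpd + R5020, 16 h 37C; LiveBLAzer read first; then CellTiter-Glo 30 min RT, luminescence.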

Test [20] is described as follows: qHTS assay to identify small molecule antagonists of the estrogen receptor beta (ER-beta) signaling pathway - cell viability counter screen (AID 1259382; active = well fitted curve in the direction sought with a large enough effect in the repeat runs; an effect the other way counts as inactive or inconclusive;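 note: HEK293T cells carrying ER-beta-UAS-bla reporter stimulated with estradiol; series mostly up to about 92 µM; nearly all actives have a fitted effect of over 55% in size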). The method, boiled down: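 Cells: ER-beta-UAS-bla HEK293T, 2,000/well, 2% CS-FBS, 6 hr settle. Cpd + E2 (1nM final), 16 hr, 37C/5% CO2. Bla FRET substrate 2 hr RT, then CellTiter-Glo 30 min RT, luminescence.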

Chain of Estrogen receptor (Homo sapiens) (P03372 whole entry, looked up): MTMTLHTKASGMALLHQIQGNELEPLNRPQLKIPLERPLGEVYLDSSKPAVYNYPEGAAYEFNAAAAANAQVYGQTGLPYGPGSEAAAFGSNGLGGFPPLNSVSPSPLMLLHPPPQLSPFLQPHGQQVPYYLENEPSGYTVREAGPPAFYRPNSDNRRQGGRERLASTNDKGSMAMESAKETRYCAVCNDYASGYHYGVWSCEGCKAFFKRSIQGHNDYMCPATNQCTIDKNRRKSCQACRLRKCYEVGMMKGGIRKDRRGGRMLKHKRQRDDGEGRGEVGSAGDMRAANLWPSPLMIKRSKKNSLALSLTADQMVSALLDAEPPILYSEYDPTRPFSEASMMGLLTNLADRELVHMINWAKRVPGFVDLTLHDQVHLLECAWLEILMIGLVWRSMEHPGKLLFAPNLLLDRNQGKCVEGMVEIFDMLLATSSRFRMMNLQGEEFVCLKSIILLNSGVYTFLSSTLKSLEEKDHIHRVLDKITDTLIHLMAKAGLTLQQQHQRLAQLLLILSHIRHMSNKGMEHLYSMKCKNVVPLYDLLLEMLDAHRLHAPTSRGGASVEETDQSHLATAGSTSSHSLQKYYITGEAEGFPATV
Chain of Androgen receptor (Homo sapiens) (P10275 whole entry, looked up): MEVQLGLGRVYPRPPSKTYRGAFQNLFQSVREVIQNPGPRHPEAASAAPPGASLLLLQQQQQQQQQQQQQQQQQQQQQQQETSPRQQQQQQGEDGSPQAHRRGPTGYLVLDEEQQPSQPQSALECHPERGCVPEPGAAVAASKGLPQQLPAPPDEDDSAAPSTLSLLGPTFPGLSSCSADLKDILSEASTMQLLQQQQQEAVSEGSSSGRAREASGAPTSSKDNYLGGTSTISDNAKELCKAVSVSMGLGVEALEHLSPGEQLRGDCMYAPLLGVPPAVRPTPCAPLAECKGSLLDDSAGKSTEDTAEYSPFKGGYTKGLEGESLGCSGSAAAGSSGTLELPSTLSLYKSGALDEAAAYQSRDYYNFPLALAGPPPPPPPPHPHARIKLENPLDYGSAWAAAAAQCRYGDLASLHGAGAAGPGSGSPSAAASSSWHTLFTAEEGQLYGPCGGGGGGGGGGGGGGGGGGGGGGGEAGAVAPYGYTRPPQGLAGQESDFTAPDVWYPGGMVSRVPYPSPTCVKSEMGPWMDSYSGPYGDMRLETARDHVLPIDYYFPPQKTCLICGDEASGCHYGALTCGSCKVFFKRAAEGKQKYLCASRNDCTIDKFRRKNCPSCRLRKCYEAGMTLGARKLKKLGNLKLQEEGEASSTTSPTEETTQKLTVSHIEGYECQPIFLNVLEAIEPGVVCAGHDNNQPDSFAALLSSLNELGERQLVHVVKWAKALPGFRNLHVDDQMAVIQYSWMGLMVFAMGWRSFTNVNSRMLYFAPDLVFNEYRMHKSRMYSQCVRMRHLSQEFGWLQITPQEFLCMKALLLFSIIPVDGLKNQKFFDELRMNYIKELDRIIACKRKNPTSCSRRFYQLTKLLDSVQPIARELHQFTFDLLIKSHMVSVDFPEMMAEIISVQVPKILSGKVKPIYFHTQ
Chain of Estrogen receptor beta (Homo sapiens) (Q92731 whole entry, looked up): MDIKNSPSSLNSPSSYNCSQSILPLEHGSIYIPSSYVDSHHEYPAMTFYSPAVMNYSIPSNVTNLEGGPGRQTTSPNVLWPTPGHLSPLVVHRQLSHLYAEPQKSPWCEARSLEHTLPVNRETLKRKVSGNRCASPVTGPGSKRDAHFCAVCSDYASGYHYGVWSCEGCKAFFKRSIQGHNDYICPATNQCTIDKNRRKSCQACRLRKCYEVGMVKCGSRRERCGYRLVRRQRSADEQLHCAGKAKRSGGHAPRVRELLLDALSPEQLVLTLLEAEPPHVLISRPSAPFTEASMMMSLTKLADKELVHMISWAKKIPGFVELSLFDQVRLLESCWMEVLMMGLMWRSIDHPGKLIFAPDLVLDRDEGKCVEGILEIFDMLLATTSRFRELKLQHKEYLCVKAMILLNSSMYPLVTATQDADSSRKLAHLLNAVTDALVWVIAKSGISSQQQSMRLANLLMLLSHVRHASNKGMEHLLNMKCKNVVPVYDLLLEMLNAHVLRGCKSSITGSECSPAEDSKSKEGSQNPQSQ

Turning to `CN(C)Cc1ccccc1`, the Potency entry in test [1], in [3], in test [4], in [5], in test [6] and in test [8] was “inactive” in each case. The Potency result in test [9], in test [10], in test [11] and in test [16] was “inactive” throughout. Moreover, the outcome in [2], in test [7], in test [12], in test [13], in test [14] and in test [15] was inactive.
As to `CC(=O)O[C@H]1CC[C@@]2(C)C(=CC[C@@H]3[C@@H]2CC[C@]2(C)C(C(C)=O)=CC[C@@H]32)C1`, the Potency result in test [1], in [3], in [4], in test [5], in test [6] and in test [17] was “inactive” in each case. For the same molecule, the Potency entry in test [9], in [18], in test [19], in [11] and in test [16] was “inactive” throughout. The call in test [2], in [7], in test [12], in test [13] and in test [15] was inactive.
As to `OCCN(CCO)CCN(CCO)CCO`, the Potency entry in test [1], in test [3], in test [4], in [5], in test [6] and in [17] was “inactive” each time. For the same molecule, the Potency entry in [8], in test [9], in test [18], in [11] and in test [16] was “inactive” each time. The outcome in [2], in test [20], in test [7], in test [12], in [13] and in test [14] was inactive. Moreover, the molecule was called inactive in test [15].
`CC(=O)OC(C)OC(C)=O`: the Potency entry in [1], in [3], in [4], in test [5], in test [6] and in [8] was “inactive” each time. Also, the Potency result in [9], in test [10], in test [11] and in test [16] was “inactive” throughout. The outcome in test [2], in test [20], in test [7], in test [12], in test [13] and in test [14] was inactive. For the same molecule, in test [15], the result was inactive. Besides, the Potency in test [18] was 50 µM (active).
With `CC(Oc1c(Cl)cccc1Cl)C1=NCCN1` (stereo not drawn), the Potency is 13.3 µM (active) in test [1] and 29.8 µM (active) in test [19]. In addition, the result in test [2], in test [20], in test [7], in test [12], in test [13] and in [14] was inactive. The call in [15] was inactive. Also, the Potency result in test [3], in test [4], in test [5], in test [6], in test [8] and in test [9] was “inactive” each time. In addition, the Potency entry in [18] and in [16] was “inactive” each time.
For the molecule `CN1CCN(N)CC1`, the Potency entry in test [1], in test [3], in test [4], in [5], in test [6] and in test [17] was “inactive” each time. The Potency result in test [8], in [9], in test [18], in test [10], in test [19] and in [11] was “inactive” each time. For the same molecule, the result in test [2], in test [20], in test [7], in test [12], in test [13] and in [14] was inactive. Further, in test [15], the molecule was classed as inactive.
Take `O=C(CCCl)NCc1ccccc1`: the Potency entry in test [1], in test [3], in test [4], in [5], in [17] and in [8] was “inactive” each time. Besides, the Potency result in test [9], in test [18], in test [10], in [19], in test [11] and in test [16] was “inactive” in each case. Also, the call in [2], in test [20], in test [7], in test [12], in [13] and in test [14] was inactive. Moreover, in test [15], the molecule was classed as inactive.
